Screening data (PubChem BioAssay)
Not all results are given here.
aSyn UTR act – Activators via SNCA 5'UTR binding, MLPCN. alpha-synuclein 5'UTR reporter, activators screen. activity score, % (tested at 7.5 µM), hits read low. 300,000 tested, 7.1% active; in the data active = activity score below about -60%
Large screens that a line does not name were inactive.

Cc1ccc(NC(=O)Cc2nc(CSc3nnc(-c4ccc5c(c4)OCO5)o3)cs2)cc1	aSyn UTR act -77
CCN=C1S/C(=C\c2cn(CC(=O)NCc3ccco3)c3ccccc23)C(=O)N1CC	none
O=[N+]([O-])c1cc(Cl)cc2c1nc(NCCO)c1ccccc12	aSyn UTR act -207
O=C(Nc1ccc(F)cc1)C1COc2ccccc2O1 (stereo unspecified)	aSyn UTR act -71.6
Brc1ccc(-n2cnc(-c3ccccc3)c2)cc1	aSyn UTR act -136.0
CS(=O)(=O)NCc1ccc(C(=O)NCCOc2ccccc2)cc1	aSyn UTR act -120
O=C(CSc1ccc(Cl)cc1)N1CCOCC1	aSyn UTR act -69
COc1ccc(-c2cc(=NC(CC(C)C)C(=O)O)c3cc(C)ccc3o2)cc1 (stereo unspecified)	aSyn UTR act -153
Cc1cccc(NC(=O)c2n[nH]c([N+](=O)[O-])c2Br)c1C	aSyn UTR act -61.9
CC(=O)c1ccc(OCc2cc(C(=O)N(C)CCOc3ccc(C)cc3)no2)cc1	aSyn UTR act -170
Cc1cc(NC(=O)C(C)C)n(-c2nc3ccccc3s2)n1	aSyn UTR act -78
CC(C)(C)C(=O)OCc1nc(-c2ccc3c(c2)OCCO3)cs1	aSyn UTR act -141
COc1ccc(/C=C/C(=O)NC2CCCCCCC2)cc1S(=O)(=O)N1CCOCC1	aSyn UTR act -112
COc1cccc(C(=O)/C=C/c2ccc(OCC#N)c(OC)c2)c1	aSyn UTR act -121
COc1cccc(C(=O)c2cc3cc(Cl)ccc3[nH]2)c1	aSyn UTR act -147
O=C(Cn1cnc2c(oc3nc4c(cc32)CCCC4)c1=O)Nc1cccc(Cl)c1	none
CC(=O)n1c(Cl)c(NC(=O)CCl)c2ccccc21	aSyn UTR act -80
COc1cc(C)ccc1OCc1cc(C(=O)N2CCCCCCC2)no1	aSyn UTR act -62
CSc1ccc(/C=N/NC(=O)c2cccc(O)c2)cc1	aSyn UTR act -166.9
O=C(Cc1ccccc1)Nc1ccc(SC(F)F)cc1	aSyn UTR act -130
COC(=O)c1ccc(NC(=O)C(=O)c2cccn2C)cc1	aSyn UTR act -109
COC(=O)C(C)N1C(=O)S/C(=C/c2cc(C)n(-c3ccccn3)c2C)C1=O (stereo unspecified)	aSyn UTR act -83.0
O=C(/C=C/c1cccs1)c1ccc(NC(=O)c2cccc(Br)c2)cc1	aSyn UTR act -84.5
Cc1cc(C)n(-c2ccc(C(=O)Nc3ccc4c(c3)OCCO4)cc2)n1	aSyn UTR act -100.6
O=C(Nc1ccc(Cl)cc1)OCc1cncs1	aSyn UTR act -119
CCCCOc1ccc(/C(N)=N/O)cc1	aSyn UTR act -73.2
c1ccc(-c2nnc(-c3ccco3)o2)cc1	aSyn UTR act -137
NNC(=S)Nc1ccccc1Cl	aSyn UTR act -185
CCCN1CCC(=O)N(CCSc2ccccc2)CC1	aSyn UTR act -115
C/C(=N\NC(=O)c1c(Cl)cnn1C)c1cccc(NC(=O)COc2ccccc2)c1	aSyn UTR act -88
O=C(Nc1cnc2ccccc2c1)C1COc2ccccc2O1 (stereo unspecified)	aSyn UTR act -167.5
Cc1cccc(NC(=O)c2cc3ccccc3o2)c1	aSyn UTR act -272
CCc1ccc2oc(C(=O)Nc3cccnc3)c(C)c2c1	aSyn UTR act -220
CN1CCN(Cc2nc(N)nc(Nc3ccc4c(c3)OCCO4)n2)CC1	aSyn UTR act -91
CCOc1ccc(-c2nnc(SCC(=O)N3CCOCC3)o2)cc1	aSyn UTR act -113
Cc1ccc(Nc2nc(Cl)c(C=O)s2)cc1Cl	aSyn UTR act -115
COc1ccc(NC(=O)c2ccc(C)cc2)c(OC)c1	aSyn UTR act -189
CCC(=O)Nc1ccc(NC(=O)C23CC4CC(CC(C4)C2)C3)cn1	aSyn UTR act -94
O=C(Nc1nnc(Cc2ccccc2)s1)c1ccccc1	aSyn UTR act -160
Cc1ccc2nc(-c3ccc(NC(=S)NC(=O)C(C)C)cc3)sc2c1	aSyn UTR act -208
O=C(Cc1sc(Nc2ccccc2)nc1-c1ccccc1)NCc1ccccn1	aSyn UTR act -182
COc1ccc(/C=C/C(=O)c2cc3c(cc2N)OCO3)cc1	aSyn UTR act -182.8
COc1ccc(NC(=S)NC(=O)C2CCCCC2)cc1	aSyn UTR act -86.4
Cn1c(N)c(C(C[N+](=O)[O-])c2c(F)cccc2Cl)c(=O)n(C)c1=O (stereo unspecified)	aSyn UTR act -66
Nc1nc2ccc(OC(F)(F)F)cc2s1	aSyn UTR act -74
CC(C)(C)c1ccc(NC(=S)NCc2cccs2)cc1	aSyn UTR act -98
O=C(O)c1ccc(N/N=C/c2ccc(C(F)(F)F)cc2)cc1	none
O=C(Cn1nnc(-c2ccccc2Cl)n1)N1CCCCC1	aSyn UTR act -98.1
Cc1nc2ccc(NC(=O)c3ccc(Br)o3)cc2s1	aSyn UTR act -186
O=C(Nc1ncccc1O)c1ccc2c(c1)OCO2	aSyn UTR act -207.3
COc1cccc(CNC(=O)c2nnn(CC(=O)Nc3ccc(Br)cc3)c2N)c1	none
